In the library only some 1.9% were active in any assay of this set; here they are far more common.
Menin-MLL TR inh = displaces Texas Red mutant MLL peptide from human menin; O00255; 270,000 compounds, 0.23% hits; AID 1768; Potency, µM (top dose mostly 61.6 µM), for inactives: at the highest dose FP activity change, negative = inhibition, actives largely listed as inhibitors; Menin + Texas Red MLL mutant peptide, fluorescence polarization; active = well fitted inhibition curve with a large enough effect in the polarisation, with a control signal flat, not every such curve was filed as active; inconclusive = small, poorly fitted or top-dose-only effect, or effect the other way, or a change in a side signal; inactive = no such curve, though single readings can be large or run the other way; the % refers to the polarisation; note: potency is the fitted concentration of half-maximal effect; % of control where 0% means no effect
Target sequence (O00255 whole entry, looked up): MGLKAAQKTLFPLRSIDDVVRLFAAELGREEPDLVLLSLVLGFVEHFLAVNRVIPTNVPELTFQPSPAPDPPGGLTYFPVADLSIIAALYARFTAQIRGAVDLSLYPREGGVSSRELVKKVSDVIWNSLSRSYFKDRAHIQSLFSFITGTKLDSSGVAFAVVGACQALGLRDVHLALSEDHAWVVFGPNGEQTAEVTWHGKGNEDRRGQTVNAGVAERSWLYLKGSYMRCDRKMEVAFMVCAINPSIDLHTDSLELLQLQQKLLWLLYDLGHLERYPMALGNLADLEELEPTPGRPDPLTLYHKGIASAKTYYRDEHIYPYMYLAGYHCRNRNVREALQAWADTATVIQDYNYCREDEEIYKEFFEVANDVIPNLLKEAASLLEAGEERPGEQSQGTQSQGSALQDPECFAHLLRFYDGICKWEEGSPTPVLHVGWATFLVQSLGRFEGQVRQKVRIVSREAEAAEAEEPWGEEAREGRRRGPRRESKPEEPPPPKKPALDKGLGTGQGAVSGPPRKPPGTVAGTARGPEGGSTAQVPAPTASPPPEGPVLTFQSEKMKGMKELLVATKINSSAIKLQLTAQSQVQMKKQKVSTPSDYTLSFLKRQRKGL
MLL CXXC-DNA inh = MLL CXXC-DNA interaction inhibition | Q03164 | MLL-CXXC / FITC-HOXA9 DNA fluorescence polarization | Potency, µM (highest dose often 115 µM), for inactives: at the top dose activity change, negative = inhibition, most hits filed as inhibitors | 290,000 compounds, 0.037% hits; active = well fitted inhibition curve with a large enough effect in the polarisation, with a control signal flat, not every such curve was filed as active; inconclusive = small, poorly fitted or top-dose-only effect, or effect the other way, or a change in a side signal; inactive = no such curve, though single readings can be large or run the other way; the % refers to the polarisation; note: potency is the fitted concentration of half-maximal effect
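Purified MLL-CXXC (added from a 7 uM solution) was preincubated 5 min at ambient with pinned compounds in 50 mM Tris-HCl pH 7.5, 50 mM NaCl, 1 mM DTT, 0.05% BSA. Fluorescein-labeled HOX-A9 DNA (50 nM solution) followed, 30 min, then polarization read.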
Epigenetic reg = derepresses silenced GFP reporter in murine cells; AID 1865; 280,000 compounds, 0.2% hits; Potency, µM (doses to about 53.9 µM), inactives show at the top dose GFP activation, usual class: activators; murine LDR cells, GFP reporter derepression, 30 h; active = well fitted activation curve with a large enough effect; inconclusive = small, poorly fitted or top-dose-only effect; note: potency is the fitted concentration of half-maximal effect; % of control where 0% means no effect; nearly all actives have a fitted effect of over 60% in size
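Murine LDR cells bearing a silenced CMV-driven GFP reporter were exposed to compound for 30 h at 37 C. After PBS washes, GFP-positive cells (20-120 um objects) counted by laser-scanning microplate cytometry.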
PINK1 modulator = changes PINK1 expression; Potency, µM (top dose mostly 76.6 µM), inactives show at the highest dose activation (PINK1 increase), actives largely listed as activators; 410,000 compounds, 0.2% hits; AID 624263; PINK1 immunofluorescence, high-content cytometry, 24 h; active = well fitted activation curve with a large enough effect; inconclusive = small, poorly fitted or top-dose-only effect; cell line not stated here; note: potency is the fitted concentration of half-maximal effect; % of control where 0% means no effect; nearly all actives have a fitted effect of over 65% in size
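Stable cell line, 250 cells/well, 12 h attachment; compounds pinned at 5 concentrations, 24 h; CCCP control. Fixed with nuclear dye, primary antibodies 12 h at 10 degrees C, secondary plus cell stain; laser-scanning cytometer read.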
Menin MLL FP FL = menin-MLL binding inhibition, fluorescein peptide | Fluorescence polarization, fluorescein-MLL peptide displacement from menin | FP activity change, % at 61.4 µM | 290,000 tested, under 10 active | AID 1766; active = well fitted curve in the direction sought with a large enough effect in the polarisation, not every such curve was filed as active; inconclusive = small, poorly fitted or top-dose-only effect, or effect the other way, or a change in a side signal; inactive = no such curve, though single readings can be large or run the other way; the % refers to the polarisation; note: % of control where 0% means no effect
ClpP mod = qHTS Assay for Activators of ClpP | purified B. subtilis ClpP, FRET peptide cleavage, 20 min | Potency, µM (titrated, usually from 57.5 µM), for the others: top-dose activity change, negative = active | 340,000 compounds, 1.9% hits | AID 651965, 2013; active = well fitted falling curve with a large enough effect; inconclusive = small, poorly fitted or top-dose-only effect; inactive = no such curve, though single readings can be large or run the other way; note: potency is the fitted concentration of half-maximal effect; the source files actives as falling curves though it sought activators and does not explain the sign; nearly all actives have a fitted effect of over 65% in size
Target sequence (P80244 whole entry, looked up): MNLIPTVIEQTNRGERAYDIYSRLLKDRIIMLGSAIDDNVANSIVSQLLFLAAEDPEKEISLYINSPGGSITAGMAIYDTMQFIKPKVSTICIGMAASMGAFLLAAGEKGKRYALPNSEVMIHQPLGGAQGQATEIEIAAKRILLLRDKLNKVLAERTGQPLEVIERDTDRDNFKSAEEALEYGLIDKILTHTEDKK
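Purified B. subtilis ClpP, 10 microg/mL final in Tris/HCl pH8 with KCl, BSA, glycerol and Tween-20, cleaved an Abz/nitrotyrosine-quenched decapeptide. Fluorescence (ex 320, em 430) was read at 0 and 20 min at room temperature. Delta was normalized to 5.8 microM ADEP and DMSO/no-enzyme controls.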
Starred values were filed as active, the others as inactive; ? = inconclusive; nt = no result shown; [ ] = dose if it differs, or a comment.

SMILES	Menin-MLL TR inh	MLL CXXC-DNA inh	Epigenetic reg	PINK1 modulator	Menin MLL FP FL	ClpP mod
CCn1c(=O)sc2cc(NS(=O)(=O)c3ccc(F)c(C)c3)ccc21	nt	nt	4.0%	2.2%	nt	0.0%
O=C(Cn1c(-c2cccs2)cc2cc(Cl)ccc21)N1CCN(c2ccccc2)CC1	nt	nt	-1.2%	2.6%	nt	25.1µM*
Cc1cc(Oc2ccc(Cl)cc2Cl)nc(C#N)n1	nt	nt	nt	1.1%	nt	-0.5%
Cn1c2ccc(F)cc2c2ncn(CCN3CCOCC3)c(=O)c21	16.2%	-10.7%	-1.1%	0.4%	-1.1	?
Cc1cc(CNC(=O)CCN2Cc3cc(Cl)ccc3OC(C)C2)nn1C (configuration not stated)	nt	nt	nt	0.1%	nt	nt
Cc1ccc(-c2c3c(=O)n(C)c(=O)n(C)c3cn2-c2cc(C)ccc2O)cc1	nt	nt	5.6%	7.3%	nt	3.55µM*
CCOC(=O)Nc1nnc(/C=C/c2ccc(OC)cc2)s1	34.9%	-0.9%	0.0%	-1.5%	1.5	12.6µM*
O=C(NCc1ccccn1)c1cc(-c2ccc(Br)cc2)nc2ccccc12	12.2%	-4.3%	6.2%	3.8%	3.2	?
N#Cc1c(C(F)(F)F)cc(-c2ccco2)nc1SCc1ccccn1	-4.2%	-0.8%	?	0.2%[38.3 µM]	?	31.6µM*
COC(=O)C1=C(C(=O)OC)[C@@H]2N(C)c3ccccc3[C@@]23C[C@@H](C(=O)OC)N(S(=O)(=O)c2ccc(C)cc2)C3=N1	-15.0%[11.7 µM]	nt	nt	nt	-0.3[11.7 µM]	nt
CCCCCNc1nc(-c2ccccc2)nc(-n2ccnc2)n1	15.2%	3.3%	2.2%	3.6%	3.3	25.1µM*
CCC(C)c1ccc(C(C)NC(=S)NCc2ccc(F)cc2)cc1 (configuration not stated)	10.9%	-14.5%	nt	?	-1.2	-4.2%
CCN(CC)C(=O)CSc1nc(-c2ccco2)cc(C(F)(F)F)c1C#N	-10.1%	10.3%	2.9%	-1.2%	1.9	31.6µM*
COc1ccc(-c2cc(C(=O)NCCc3ccccc3)c3c(-c4ccccc4)[nH]nc3n2)cc1	nt	nt	-1.8%	0.5%	nt	12.6µM*
Cc1cccc(C)c1Nc1c(-c2ccsc2)nc2ccc(Cl)cn12	nt	nt	-1.8%	2.0%	nt	-19.2%
COc1ccc(-c2oc3ncnc(N)c3c2-c2ccccc2)cc1	27.5%	11.8%	-4.2%	3.7%[38.3 µM]	0.9	35.5µM*
COc1ccc(N2CCN(Cc3nc4c(c(=O)[nH]c(=O)n4C)n3Cc3ccccc3F)CC2)cc1	nt	nt	1.0%	1.2%	nt	-0.9%
CCOc1ccc(C(=O)N(Cc2ccc(OC)cc2)Cc2cc3cc(OC)ccc3[nH]c2=O)cc1	nt	15.5%	10.4%	?	3.2	31.6µM*
CC(=O)Oc1ccccc1-c1nc(/C=C/c2ccccc2)no1	?	-2.9%	nt	5.9%	-8.5	?
Cc1cc(/C=C2\C=Cc3ccccc32)cc(C)c1[N+](=O)[O-]	nt	nt	nt	0.3%	nt	-2.0%
CCOC(=O)C1CCN(C(=O)CN2C(=O)C(C(C)C)Oc3ccccc32)CC1 (configuration not stated)	?	2.4%	nt	0.9%	-3.3	3.55µM*
CCCCC(=O)Nc1cccc(-c2cn3ccccc3n2)c1	3.3%	-15.3%	0.2%	nt	1.6	28.2µM*
O=C1/C(=C/c2cccnc2)SC(=S)N1Cc1ccco1	nt	nt	nt	6.1%	nt	-5.2%
Cc1cc(/C=C2/C(=O)N(C)C(=S)N2C)ccc1N1CCCC1	-17.2%	?	?	?	?	0.6%
Nc1c(S(=O)(=O)c2ccccc2)c2nc3ccccc3nc2n1Cc1ccco1	54.0%	4.7%	-1.1%	-0.2%[38.3 µM]	?	15.8µM*
SMILES	Menin-MLL TR inh	MLL CXXC-DNA inh	Epigenetic reg	PINK1 modulator	Menin MLL FP FL	ClpP mod
Nc1nc2ncn(COCCO)c2c(=O)[nH]1	nt	nt	nt	0.5%	nt	-11.0%
Cc1[nH]nc2c1C(c1cccc(O)c1)C1=C(CC(C)(C)CC1=O)N2 (configuration not stated)	7.4%	5.3%	0.8%	1.2%	0.1	28.2µM*
COc1ccc(C(=O)N2CCCC(c3nc(SCc4ccccn4)ncc3C)C2)cc1F (configuration not stated)	nt	nt	nt	0.0%	nt	nt
COc1ccc(-n2ncc3c(NCC(C)C)ncnc32)cc1	-12.2%	-3.0%	0.0%	-0.6%	1.4	31.6µM*
Cc1nc2ccc(C(=O)O)cc2c2c1CC(C)S2 (configuration not stated)	20µM*	8.9%	-1.1%	-1.8%	15.3	80.8%
Cc1cc(=O)oc2cc(OCC(=O)NCCCN3CCOCC3)ccc12	-3.4%	5.9%	-1.7%	-1.8%	-0.7	28.2µM*
O=C(NCCOc1ccccc1)C1=CC=CN2CCS(=O)(=O)N=C12	nt	nt	nt	-0.4%	nt	31.6µM*
CC(C)(C)C(=O)c1sc2nc(-c3cccs3)cc(C(F)(F)F)c2c1N	5.7%	?	11.2µM*	10.0%	?	-17.8%
Cc1cc(NC(=O)C2CCCCC2)ccc1NC(=O)c1ccccc1Cl	-6.1%	6.0%	-1.5%	19.3%	6.9	15.8µM*
COc1nc(C)nc2c1sc1nc3c(cc12)COC(C)(C)C3	-8.3%	-26.2%	0.0%	0.7%	-3.0	28.2µM*
CC(C)C(NC(=O)c1ccoc1)c1nnc2n1CCN(C(=O)/C=C/c1ccc(F)cc1)CC2 (configuration not stated)	nt	nt	nt	-0.6%	nt	nt
O=c1oc2cc(OCc3nn[nH]n3)ccc2c2c1CCCC2	0.6%	-12.2%	1.2%	-1.3%	0.5	23.8%
CCC(NC(=S)NCc1ccc(F)cc1)c1ccc(C(C)C)cc1 (configuration not stated)	33.0%	22.2%	nt	15.8µM*	5.3	-0.5%
Cn1c(=O)c2c(nc(N/N=C/c3cccs3)n2Cc2ccccc2)n(C)c1=O	-11.3%	30.3%	-2.0%	1.3%	6.8	-0.7%
COc1ccc(NC(=O)CN(C2CCCCC2)S(C)(=O)=O)cc1OC	0.5%	6.0%	-1.1%	0.5%	-1.4	-0.7%
COC(=O)COc1ccc(NC(=O)Cn2nc(-c3ccccc3)c3ccccc3c2=O)cc1	-12.2%	4.7%	-0.2%	0.8%	-0.7	-0.5%
CO[C@H]1[C@H](NC(=O)c2ccco2)c2ccccc2C12CCN(Cc1cnc(N(C)C)s1)CC2	nt	nt	nt	1.4%	nt	nt
CNc1oc(-c2ccc(OCc3ccccc3)cc2)nc1C#N	35.1%	-13.0%	2.1%	?	3.5	35.5µM*
Cc1c(C(=O)OC2CCCCC2)sc2nc[nH]c(=O)c12	15.8%	2.6%	0.0%	13.4%[38.3 µM]	-1.3	28.2µM*

Bioassay records from PubChem.
